In the library only some 5.5% were active in any assay of this set; here they are far more common.
Chronic BCR inh: chronic active BCR signaling inhibition; ABC-DLBCL IkBa-CBG/CBR reporter, luminescence ratio, 4 h; hit rate 0.05% among 340,000; Potency, µM (top dose mostly 46.1 µM), actives largely listed as inhibitors; AID 493014; active means well fitted inhibition curve with a large enough effect in the signal ratio, with a control signal flat, not every such curve was filed as active; inconclusive means small, poorly fitted or top-dose-only effect, or effect the other way, or a change in a side signal; the % refers to the signal ratio
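Concentration-response series (up to 46 uM) were applied to TMD8 dual-reporter cells for 4 h at 37C with doxycycline. Green/red ratio, after filter-overlap correction, defined %Activity; red signal alone was normalised to basal cells and zero luminescence.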
VP16 counter: inhibits Gal4-VP16 luciferase reporter, ROR gamma counter-screen | hit rate 3.5% among 310,000 | Potency, µM (titrated, usually from 53.6 µM), most hits filed as inhibitors | Drosophila S2 Gal4-VP16 UAS-luciferase, luminescence, 20 h;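 further: Gal4-VP16 expression switched on by copper sulfate through the metallothionein promoter; nearly all actives have a fitted effect of over 50% in size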
RORgamma inh: inhibitors of mouse ROR gamma transcriptional activity; Drosophila S2 Gal4-RORgamma UAS-luciferase reporter, 20 h; hit rate 5.4% among 310,000; Potency, µM (series often up to 53.6 µM), usual class: inhibitors; AID 2551; P51450; further: nearly all actives have a fitted effect of over 60% in size
Target sequence (P51450 whole entry, looked up, the tested form may be a part): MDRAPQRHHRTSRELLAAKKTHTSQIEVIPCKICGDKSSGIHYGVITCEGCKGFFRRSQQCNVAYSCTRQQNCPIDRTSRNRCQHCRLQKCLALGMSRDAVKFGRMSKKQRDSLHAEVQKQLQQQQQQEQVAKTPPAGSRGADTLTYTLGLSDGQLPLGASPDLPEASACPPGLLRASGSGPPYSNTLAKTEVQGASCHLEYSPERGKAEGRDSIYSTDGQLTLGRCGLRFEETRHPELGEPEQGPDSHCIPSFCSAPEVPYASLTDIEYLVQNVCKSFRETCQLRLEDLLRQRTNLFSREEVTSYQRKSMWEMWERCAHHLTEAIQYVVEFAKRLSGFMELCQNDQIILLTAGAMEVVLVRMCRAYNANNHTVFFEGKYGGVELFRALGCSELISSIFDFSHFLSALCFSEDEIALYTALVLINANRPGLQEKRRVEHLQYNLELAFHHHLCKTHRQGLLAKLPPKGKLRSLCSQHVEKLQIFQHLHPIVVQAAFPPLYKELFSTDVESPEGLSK
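ROR gamma transcriptional activity was tracked as Gal4-UAS luciferase output in stably transfected Drosophila Schneider cells, with compound added 1 hr before 700 uM copper sulfate induction and a 20 hr ambient-temperature incubation.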
uPA surface inh: cell surface uPA generation inhibition | cell surface uPA generation assay, qHTS | Potency, µM (titrated, usually from 38.3 µM), usual class: inhibitors | hit rate 0.31% among 330,000 | AID 540303; active means well fitted inhibition curve with a large enough effect; inconclusive means small, poorly fitted or top-dose-only effect; inactive means no such curve, though single readings can be large or run the other way; tested in mouse RAW 264.7 cells; further: nearly all actives have a fitted effect of over 55% in size
Mito fusion act: mitochondrial division inhibition or fusion activation. S. cerevisiae fusion-defective mutant growth rescue, CellTiterGlo 48 h. Potency, µM (doses to about 46.1 µM), actives largely listed as activators. hit rate 0.23% among 320,000; further: nearly all actives have a fitted effect of over 45% in size
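S. cerevisiae fusion-defective temperature-sensitive mutants (e.g. fzo1-1, mgm1-5) grown 48 h at 37C in YPEG (ethanol/glycerol non-fermentable) medium with 23 nl compound per well; growth rescue read as CellTiterGlo luminescence.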
a7 integrin act: activates integrin-mediated alleviation for muscular dystrophy | Potency, µM (highest dose often 38.3 µM), hits mostly activators | hit rate 0.064% among 350,000 | alpha7betagal myoblasts, beta-gal FDG fluorescence, 48 h; further: nearly all actives have a fitted effect of over 60% in size
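alpha7betagal+/- myoblasts (passage 13, 250/well) treated 48 h at 37C with compounds at 1:260 dilution of DMSO stock. Lysed, then beta-galactosidase activity read as FDG fluorescence (ex 480/em 540) after 30 min, with pre-read for autofluorescence.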
Numbers stand for hits; . = inactive; ? = inconclusive; / = no result shown; [ ] = another dose, or the depositor's remark. Unless noted, the call rests on the fitted dose curve; in most records, active means well fitted curve in the direction sought with a large enough effect; inconclusive means small, poorly fitted or top-dose-only effect, or another doubt; inactive means no such curve, though single readings can be large; an effect the other way counts as inactive or inconclusive.

SMILES | Chronic BCR inh | VP16 counter | RORgamma inh | uPA surface inh | Mito fusion act | a7 integrin act
COC(=O)c1cc(C(=O)Nc2nnc(CC(C)(C)C)s2)cc([N+](=O)[O-])c1 | . | 8.9µM | 8.9µM | . | . | .
O=C(N/N=C\c1cccnc1)c1ccc(Br)s1 | . | . | . | . | . | .
Cc1ccc(C)c(NC(=S)NNC(=O)c2csc3c2CCC(C)C3)c1 (stereo not given) | . | . | 5.01µM | / | . | .
COc1ccc(C2=NN(C3=NN=C(N)Cc4ncnn43)C(O)(C(F)(F)F)C2)cc1 (stereo not given) | . | 11.2µM | 8.91µM | . | . | .
CCOc1ccccc1N=Nc1c(C)[nH]n(C(N)=S)c1=O | ? | 1.26µM | 0.447µM | . | . | .
CC[C@H](C)[C@H](NC(=O)[C@H](CC(C)C)NC(=O)[C@H](CC(N)=O)NC(=O)[C@@H](NC(=O)[C@@H](N)Cc1ccc(O)cc1)[C@@H](C)CC)C(=O)N[C@@H](Cc1ccc(O)cc1)C(=O)N[C@@H](CCCN=C(N)N)C(=O)N[C@@H](CC(C)C)C(=O)N[C@@H](CCCN=C(N)N)C(=O)N[C@@H](Cc1ccc(O)cc1)C(N)=O | / | . | . | / | / | /
COc1ccc(/C=C2\SC(=S)N(CCCC(=O)N3CCN(C)CC3)C2=O)cc1 | ? | ? | 7.08µM | . | . | .
CCN(C(=O)C(C)OC(=O)CCCNC(=O)c1ccc(Cl)cc1)c1ccccc1 (stereo not given) | . | / | / | . | . | .
COC(=O)c1ccc(C(NC(=O)OCc2ccccc2)/C(C)=C/[C@@H](C)C(=O)NCc2nn(-c3ccccc3)nc2C)cc1 (stereo not given in full) | / | . | . | / | / | /
S=c1[nH]nc(Nc2ccccc2Cl)s1 | ? | . | 7.94µM | . | . | .
O=C(N/N=C/c1cc(Br)c(O)c(Br)c1O)c1cccnc1 | ? | ? | ? | . | . | .
Cc1ccc(-n2cc(-c3ccccc3)c3c(N4CCOCC4)ncnc32)cc1 | . | . | . | . | . | .
COc1ccc(C(=O)CCC(=O)Nc2cccc(C(C)=O)c2)cc1 | . | / | / | / | / | /
CCOc1ccc(/C=C2/SC(=O)NC2=S)cc1 | ? | ? | 11.2µM | ? | ? | .
COC(=O)/C=C(\C)NC(=O)c1ccccc1Cl | . | . | . | / | . | .[7.66 µM]
O=C(COC(=O)Cn1cnc2ccccc21)Nc1ccc(Br)cc1 | / | / | / | / | / | .
CCn1cc(C(=O)O)c(=O)c2cnc(N3CCN(C(=S)Nc4ccccc4Cl)CC3)nc21 | . | . | . | . | . | .
Cc1cccc(C(=O)NC(=S)NNC(=O)c2cccs2)c1 | ? | . | ? | . | . | .
Cc1cc(/C=N/NC(=O)c2cccc(F)c2)c(C)n1-c1ccccc1 | ? | 13µM | 5.6µM | ? | . | .
CN(C)CCCO[C@@H]1[C@H]2OC(C)(C)O[C@H]2O[C@@H]1[C@H](O)CO | . | / | / | . | . | /
CN1Cc2sc(NC(=S)NC(=O)c3ccccc3)c(C#N)c2CC1(C)C | ? | ? | 3.2µM | . | . | .
COc1ccc(C(=O)/C(C#N)=N/Nc2ccc([N+](=O)[O-])cc2)cc1 | . | 3.55µM | 5.62µM | 1µM | ? | .
CC1(C)OC2C(CO)OC(n3cnc4c(=O)[nH]c(N)nc43)C2O1 (stereo not given) | / | . | . | / | / | /
Cc1cc(C)c(C#N)c(SCC(=O)Nc2ccc(S(=O)(=O)Nc3ncccn3)cc2)n1 | ? | 12.6µM | 8.91µM | . | . | ?
CCOC(=O)c1cnc2ccc(OCC)cc2c1NCc1ccccc1 | ? | 5µM | 2.8µM | . | . | .
SMILES | Chronic BCR inh | VP16 counter | RORgamma inh | uPA surface inh | Mito fusion act | a7 integrin act
Cc1c(C(N)=O)c(-c2ccccc2)nn1-c1ccccc1 | . | . | . | . | . | .
S=C(NN=Cc1ccc2c(c1)OCO2)NN=Cc1ccc2c(c1)OCO2 | / | / | / | . | / | .
COc1ccc(NC(=O)c2cccc(N3C(=O)c4ccc(C(=O)Nc5ccc(OC)c(O)c5)cc4C3=O)c2)cc1O | . | . | . | . | . | 4.47µM
CCc1c(C(=O)N/N=C/c2sccc2C)nnn1-c1nonc1N | ? | 10µM | 10µM | . | . | .
CC(=O)OCC1(C)CN(c2ccccc2)N(C(=O)c2ccc(F)cc2)C1=O (stereo not given) | ? | ? | ? | . | . | .
CCC(C)(C)C(=O)Nc1nnc(CCc2ccccc2)s1 | . | ? | ? | . | . | .
C=CCSc1nnc(-c2sc(-c3ccccc3)nc2C)n1C | . | . | . | . | . | .
CCCCCCCC/C=C\CCCCCCCC(=O)OCC(CO)OC(=O)CCCCCCC/C=C\CCCCCCCC (stereo not given) | / | . | . | / | / | /
CCOc1ccc(CCNC(=O)CCSCc2ccc(Cl)cc2)cc1OCC | . | / | / | / | / | /
CCn1nc2cc(C(=O)NCC34CC5CC(CC(C5)C3)C4)ccc2c1OC | . | ? | 7.1µM | . | . | .
CCN(CC)S(=O)(=O)c1ccc(Oc2ccc(S(=O)(=O)N(CC)CC)cc2)cc1 | ? | 7.08µM | ? | / | . | .
CCC(C)(C)c1nnc(NC(=O)c2cccc([N+](=O)[O-])c2)s1 | ? | ? | 13µM | . | . | ?
O=C(N/N=C/c1c[nH]c2ccccc12)c1ccc(Cl)cc1 | . | ? | 10µM | . | . | ?
CCO[C@@H]1OC(C(=O)NCc2nc3ccccc3[nH]2)=C[C@H](C2CC2)[C@H]1CCCO | ? | . | . | 4.5µM | . | .
O=C(CN1C(=O)c2ccccc2S1(=O)=O)c1cccc(Br)c1 | . | . | ? | . | . | .
CCOc1ccc(CN(C)C(=O)c2ccc3ccccc3n2)cc1 | . | . | . | . | . | .
COc1ccc(-n2c(COc3cccc(C)c3)n[nH]c2=S)cc1 | . | 5µM | 3.5µM | . | . | .
Cc1c(Cl)cccc1NC(=S)N=Nc1c(O)n(CN2CCOCC2)c2ccccc12 | 7.3µM | 5µM | 1.8µM | . | ? | .
N#Cc1c(NC(=S)NC(=O)Cc2cccs2)sc2c1CCCCC2 | . | 15.8µM | 5.01µM | . | . | .[7.66 µM]
COC(=O)C1CCN(CC(=O)Nc2ccc(C(=O)Nc3ccccc3OC)cc2)CC1 | . | / | / | . | . | .
COc1ccc(CNC(=S)Nc2ccc(-c3ccccc3)cc2)cc1 | . | 7.1µM | ? | . | . | .
O=C(Nc1nnc(CSCc2ccc(F)cc2)s1)c1cccc([N+](=O)[O-])c1 | . | 20µM | 11µM | . | . | .
CC1=[N+](C)c2ccc3ccccc3c2C1(C)C | ? | 2.5µM | ? | 2.2µM | . | .
COc1ccc2ccccc2c1/C=N\NC(=O)c1cccnc1 | / | / | / | . | / | .
COc1ccc(C2/C=C\CN(C(=O)C3CCCC3)C(C)C(=O)N2Cc2ccc(F)cc2)cc1 (stereo not given) | / | . | . | / | / | /
COC(=O)c1ccc(Oc2c(Cl)cccc2[N+](=O)[O-])cc1 | ? | . | 7.94µM | . | . | .
CC(C)Cc1nccs1 | . | . | . | . | . | .
O=C(O)/C(=C\c1cn(-c2ccccc2)nc1-c1cccnc1)NC(=O)c1ccccc1 | . | . | . | . | . | .
Cc1cc(=O)[nH]c2nnc(SCCC(C)C)n12 | . | / | / | / | / | /
